According to the supplement of paper PMC11732987, “Enantioselective OTUD7B fragment discovery through chemoproteomics screening and high-throughput optimisation” (Communications Chemistry, 2025):

Columns and labels:
Assay in all cases: log2 ratio of Biotin-Ahx-Ub-VS probe labelling (fragment/DMSO); higher = less target engagement (more negative = stronger competition), active = hit call of the paper (q ≤ 0.05, log2 ratio ≤ -1)
Conditions in all cases: compound concentration: 200 uM; treatment time: 3 h
USP34 = USP34 (UniProt Q70CQ2)
In short: (§1)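 Labelled DUBs from HEK293T lysate were NeutrAvidin-enriched, digested with LysC and trypsin, and run by diaPASEF LC-MS/MS. Before that, each 495 µg sample in Tris/CHAPS/IGEPAL buffer with protease inhibitors was treated in triplicate with fragment at 200 µM or vehicle for 3 h, then with Biotin-Ahx-Ub-VS at 0.5 µM final for 1 h. Values are average log2 ratios of fragment over vehicle by unpaired t-test, based on global-median-normalised Spectronaut label-free quantities from proteins with ≥2 unique peptides.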

USP36 = target: T1, USP36 (UniProt Q9P275)
T1 sequence (whole entry): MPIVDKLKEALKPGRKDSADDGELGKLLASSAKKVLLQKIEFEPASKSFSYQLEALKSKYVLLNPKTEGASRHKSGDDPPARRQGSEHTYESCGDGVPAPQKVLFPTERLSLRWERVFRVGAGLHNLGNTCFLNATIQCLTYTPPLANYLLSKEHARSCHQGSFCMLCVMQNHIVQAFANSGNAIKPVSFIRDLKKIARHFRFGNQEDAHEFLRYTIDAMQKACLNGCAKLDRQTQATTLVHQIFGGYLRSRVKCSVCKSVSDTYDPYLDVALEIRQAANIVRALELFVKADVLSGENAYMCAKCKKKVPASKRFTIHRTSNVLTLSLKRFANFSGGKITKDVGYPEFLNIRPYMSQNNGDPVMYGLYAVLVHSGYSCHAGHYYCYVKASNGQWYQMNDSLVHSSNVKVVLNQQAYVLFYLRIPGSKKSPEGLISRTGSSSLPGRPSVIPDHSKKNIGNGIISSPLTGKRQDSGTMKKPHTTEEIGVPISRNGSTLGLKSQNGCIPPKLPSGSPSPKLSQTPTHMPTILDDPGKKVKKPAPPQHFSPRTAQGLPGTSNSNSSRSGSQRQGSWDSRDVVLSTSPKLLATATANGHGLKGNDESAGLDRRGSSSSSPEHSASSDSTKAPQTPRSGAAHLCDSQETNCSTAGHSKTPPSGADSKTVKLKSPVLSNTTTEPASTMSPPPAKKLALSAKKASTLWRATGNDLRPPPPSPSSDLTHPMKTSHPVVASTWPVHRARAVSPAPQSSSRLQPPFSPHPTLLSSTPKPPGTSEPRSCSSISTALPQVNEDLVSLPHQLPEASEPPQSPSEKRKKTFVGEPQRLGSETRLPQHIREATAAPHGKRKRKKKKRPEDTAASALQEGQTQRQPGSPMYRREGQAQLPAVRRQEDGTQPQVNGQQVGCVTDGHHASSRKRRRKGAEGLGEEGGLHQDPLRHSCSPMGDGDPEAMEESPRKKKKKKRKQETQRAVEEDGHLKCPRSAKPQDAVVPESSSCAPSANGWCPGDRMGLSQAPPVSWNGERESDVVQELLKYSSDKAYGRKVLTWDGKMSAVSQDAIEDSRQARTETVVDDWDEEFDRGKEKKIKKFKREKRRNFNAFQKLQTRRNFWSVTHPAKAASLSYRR
In short: as §1

USP38 = target: T2, USP38 (UniProt Q8NB14)
T2 sequence (whole entry): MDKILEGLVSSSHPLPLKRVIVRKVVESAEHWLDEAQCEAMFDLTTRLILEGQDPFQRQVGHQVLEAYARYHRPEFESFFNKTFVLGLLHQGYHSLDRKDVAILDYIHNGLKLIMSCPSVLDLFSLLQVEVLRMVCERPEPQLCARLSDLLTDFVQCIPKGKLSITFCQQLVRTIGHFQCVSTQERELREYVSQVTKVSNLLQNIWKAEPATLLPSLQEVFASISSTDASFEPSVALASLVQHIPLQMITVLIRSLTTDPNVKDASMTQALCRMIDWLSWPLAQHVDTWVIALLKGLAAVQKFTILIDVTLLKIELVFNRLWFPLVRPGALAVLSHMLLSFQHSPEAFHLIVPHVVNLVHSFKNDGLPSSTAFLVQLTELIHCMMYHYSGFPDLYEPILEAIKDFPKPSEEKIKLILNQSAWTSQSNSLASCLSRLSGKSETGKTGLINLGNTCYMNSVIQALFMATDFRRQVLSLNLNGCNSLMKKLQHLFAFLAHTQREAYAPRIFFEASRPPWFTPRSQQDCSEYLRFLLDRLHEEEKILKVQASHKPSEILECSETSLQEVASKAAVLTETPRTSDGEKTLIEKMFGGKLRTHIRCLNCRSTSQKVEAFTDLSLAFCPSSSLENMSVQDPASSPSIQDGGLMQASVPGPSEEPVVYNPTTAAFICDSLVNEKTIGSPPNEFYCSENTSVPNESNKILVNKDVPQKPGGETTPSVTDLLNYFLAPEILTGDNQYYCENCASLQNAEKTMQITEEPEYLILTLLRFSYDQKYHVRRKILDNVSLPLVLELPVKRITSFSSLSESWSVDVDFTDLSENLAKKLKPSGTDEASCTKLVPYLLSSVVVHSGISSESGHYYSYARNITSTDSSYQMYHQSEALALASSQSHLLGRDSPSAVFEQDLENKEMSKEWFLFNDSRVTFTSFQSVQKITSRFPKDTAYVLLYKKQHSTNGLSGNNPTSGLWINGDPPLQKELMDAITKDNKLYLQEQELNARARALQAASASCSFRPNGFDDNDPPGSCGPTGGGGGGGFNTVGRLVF
In short: as §1

USP39 = target: T3, USP39 (UniProt Q53GS9)
T3 sequence (whole entry): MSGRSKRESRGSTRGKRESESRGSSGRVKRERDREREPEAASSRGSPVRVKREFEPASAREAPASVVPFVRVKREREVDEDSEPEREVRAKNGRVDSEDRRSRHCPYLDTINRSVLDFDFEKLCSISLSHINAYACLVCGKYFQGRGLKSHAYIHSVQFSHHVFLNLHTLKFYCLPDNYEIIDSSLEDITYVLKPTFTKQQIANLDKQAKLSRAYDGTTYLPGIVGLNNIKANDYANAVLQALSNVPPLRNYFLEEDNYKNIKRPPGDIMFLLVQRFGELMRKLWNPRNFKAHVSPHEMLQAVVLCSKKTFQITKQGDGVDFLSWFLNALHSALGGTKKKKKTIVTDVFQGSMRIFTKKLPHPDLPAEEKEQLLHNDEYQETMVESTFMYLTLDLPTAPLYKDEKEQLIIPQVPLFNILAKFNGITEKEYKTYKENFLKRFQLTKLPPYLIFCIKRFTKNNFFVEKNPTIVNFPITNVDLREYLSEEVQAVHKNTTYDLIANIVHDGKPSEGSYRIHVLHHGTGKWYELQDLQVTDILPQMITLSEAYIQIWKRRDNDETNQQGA
In short: as §1

USP4 = target: T4, USP4 (UniProt Q13107)
T4 sequence (whole entry): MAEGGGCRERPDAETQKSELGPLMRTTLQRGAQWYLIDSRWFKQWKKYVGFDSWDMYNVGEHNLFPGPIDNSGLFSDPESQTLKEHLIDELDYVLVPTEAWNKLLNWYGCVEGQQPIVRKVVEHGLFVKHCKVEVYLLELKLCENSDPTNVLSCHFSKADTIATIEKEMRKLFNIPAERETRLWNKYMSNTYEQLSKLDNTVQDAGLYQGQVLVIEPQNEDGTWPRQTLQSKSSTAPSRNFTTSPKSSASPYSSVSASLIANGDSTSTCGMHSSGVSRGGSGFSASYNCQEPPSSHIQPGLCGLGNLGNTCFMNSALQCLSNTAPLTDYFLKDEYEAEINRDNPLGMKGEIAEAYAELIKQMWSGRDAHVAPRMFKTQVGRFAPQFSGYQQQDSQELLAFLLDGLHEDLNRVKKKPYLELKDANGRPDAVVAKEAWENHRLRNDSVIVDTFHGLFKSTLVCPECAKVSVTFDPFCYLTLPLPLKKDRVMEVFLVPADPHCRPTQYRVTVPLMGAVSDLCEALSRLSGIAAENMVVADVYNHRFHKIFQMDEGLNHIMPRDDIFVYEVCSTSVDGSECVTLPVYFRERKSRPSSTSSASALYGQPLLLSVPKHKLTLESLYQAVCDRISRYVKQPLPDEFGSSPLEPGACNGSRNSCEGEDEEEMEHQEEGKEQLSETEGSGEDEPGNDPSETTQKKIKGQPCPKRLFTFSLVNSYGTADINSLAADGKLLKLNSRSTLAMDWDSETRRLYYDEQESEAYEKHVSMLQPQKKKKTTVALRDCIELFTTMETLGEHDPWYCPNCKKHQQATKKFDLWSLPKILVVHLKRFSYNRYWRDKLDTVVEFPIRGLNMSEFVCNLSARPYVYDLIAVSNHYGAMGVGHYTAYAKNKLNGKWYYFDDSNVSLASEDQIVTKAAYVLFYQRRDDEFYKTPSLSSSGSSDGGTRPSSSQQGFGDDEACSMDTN
In short: as §1

Measured: log2 ratio of Biotin-Ahx-Ub-VS probe labelling

Chain of USP34 (Q70CQ2 whole entry, the tested form may be a part): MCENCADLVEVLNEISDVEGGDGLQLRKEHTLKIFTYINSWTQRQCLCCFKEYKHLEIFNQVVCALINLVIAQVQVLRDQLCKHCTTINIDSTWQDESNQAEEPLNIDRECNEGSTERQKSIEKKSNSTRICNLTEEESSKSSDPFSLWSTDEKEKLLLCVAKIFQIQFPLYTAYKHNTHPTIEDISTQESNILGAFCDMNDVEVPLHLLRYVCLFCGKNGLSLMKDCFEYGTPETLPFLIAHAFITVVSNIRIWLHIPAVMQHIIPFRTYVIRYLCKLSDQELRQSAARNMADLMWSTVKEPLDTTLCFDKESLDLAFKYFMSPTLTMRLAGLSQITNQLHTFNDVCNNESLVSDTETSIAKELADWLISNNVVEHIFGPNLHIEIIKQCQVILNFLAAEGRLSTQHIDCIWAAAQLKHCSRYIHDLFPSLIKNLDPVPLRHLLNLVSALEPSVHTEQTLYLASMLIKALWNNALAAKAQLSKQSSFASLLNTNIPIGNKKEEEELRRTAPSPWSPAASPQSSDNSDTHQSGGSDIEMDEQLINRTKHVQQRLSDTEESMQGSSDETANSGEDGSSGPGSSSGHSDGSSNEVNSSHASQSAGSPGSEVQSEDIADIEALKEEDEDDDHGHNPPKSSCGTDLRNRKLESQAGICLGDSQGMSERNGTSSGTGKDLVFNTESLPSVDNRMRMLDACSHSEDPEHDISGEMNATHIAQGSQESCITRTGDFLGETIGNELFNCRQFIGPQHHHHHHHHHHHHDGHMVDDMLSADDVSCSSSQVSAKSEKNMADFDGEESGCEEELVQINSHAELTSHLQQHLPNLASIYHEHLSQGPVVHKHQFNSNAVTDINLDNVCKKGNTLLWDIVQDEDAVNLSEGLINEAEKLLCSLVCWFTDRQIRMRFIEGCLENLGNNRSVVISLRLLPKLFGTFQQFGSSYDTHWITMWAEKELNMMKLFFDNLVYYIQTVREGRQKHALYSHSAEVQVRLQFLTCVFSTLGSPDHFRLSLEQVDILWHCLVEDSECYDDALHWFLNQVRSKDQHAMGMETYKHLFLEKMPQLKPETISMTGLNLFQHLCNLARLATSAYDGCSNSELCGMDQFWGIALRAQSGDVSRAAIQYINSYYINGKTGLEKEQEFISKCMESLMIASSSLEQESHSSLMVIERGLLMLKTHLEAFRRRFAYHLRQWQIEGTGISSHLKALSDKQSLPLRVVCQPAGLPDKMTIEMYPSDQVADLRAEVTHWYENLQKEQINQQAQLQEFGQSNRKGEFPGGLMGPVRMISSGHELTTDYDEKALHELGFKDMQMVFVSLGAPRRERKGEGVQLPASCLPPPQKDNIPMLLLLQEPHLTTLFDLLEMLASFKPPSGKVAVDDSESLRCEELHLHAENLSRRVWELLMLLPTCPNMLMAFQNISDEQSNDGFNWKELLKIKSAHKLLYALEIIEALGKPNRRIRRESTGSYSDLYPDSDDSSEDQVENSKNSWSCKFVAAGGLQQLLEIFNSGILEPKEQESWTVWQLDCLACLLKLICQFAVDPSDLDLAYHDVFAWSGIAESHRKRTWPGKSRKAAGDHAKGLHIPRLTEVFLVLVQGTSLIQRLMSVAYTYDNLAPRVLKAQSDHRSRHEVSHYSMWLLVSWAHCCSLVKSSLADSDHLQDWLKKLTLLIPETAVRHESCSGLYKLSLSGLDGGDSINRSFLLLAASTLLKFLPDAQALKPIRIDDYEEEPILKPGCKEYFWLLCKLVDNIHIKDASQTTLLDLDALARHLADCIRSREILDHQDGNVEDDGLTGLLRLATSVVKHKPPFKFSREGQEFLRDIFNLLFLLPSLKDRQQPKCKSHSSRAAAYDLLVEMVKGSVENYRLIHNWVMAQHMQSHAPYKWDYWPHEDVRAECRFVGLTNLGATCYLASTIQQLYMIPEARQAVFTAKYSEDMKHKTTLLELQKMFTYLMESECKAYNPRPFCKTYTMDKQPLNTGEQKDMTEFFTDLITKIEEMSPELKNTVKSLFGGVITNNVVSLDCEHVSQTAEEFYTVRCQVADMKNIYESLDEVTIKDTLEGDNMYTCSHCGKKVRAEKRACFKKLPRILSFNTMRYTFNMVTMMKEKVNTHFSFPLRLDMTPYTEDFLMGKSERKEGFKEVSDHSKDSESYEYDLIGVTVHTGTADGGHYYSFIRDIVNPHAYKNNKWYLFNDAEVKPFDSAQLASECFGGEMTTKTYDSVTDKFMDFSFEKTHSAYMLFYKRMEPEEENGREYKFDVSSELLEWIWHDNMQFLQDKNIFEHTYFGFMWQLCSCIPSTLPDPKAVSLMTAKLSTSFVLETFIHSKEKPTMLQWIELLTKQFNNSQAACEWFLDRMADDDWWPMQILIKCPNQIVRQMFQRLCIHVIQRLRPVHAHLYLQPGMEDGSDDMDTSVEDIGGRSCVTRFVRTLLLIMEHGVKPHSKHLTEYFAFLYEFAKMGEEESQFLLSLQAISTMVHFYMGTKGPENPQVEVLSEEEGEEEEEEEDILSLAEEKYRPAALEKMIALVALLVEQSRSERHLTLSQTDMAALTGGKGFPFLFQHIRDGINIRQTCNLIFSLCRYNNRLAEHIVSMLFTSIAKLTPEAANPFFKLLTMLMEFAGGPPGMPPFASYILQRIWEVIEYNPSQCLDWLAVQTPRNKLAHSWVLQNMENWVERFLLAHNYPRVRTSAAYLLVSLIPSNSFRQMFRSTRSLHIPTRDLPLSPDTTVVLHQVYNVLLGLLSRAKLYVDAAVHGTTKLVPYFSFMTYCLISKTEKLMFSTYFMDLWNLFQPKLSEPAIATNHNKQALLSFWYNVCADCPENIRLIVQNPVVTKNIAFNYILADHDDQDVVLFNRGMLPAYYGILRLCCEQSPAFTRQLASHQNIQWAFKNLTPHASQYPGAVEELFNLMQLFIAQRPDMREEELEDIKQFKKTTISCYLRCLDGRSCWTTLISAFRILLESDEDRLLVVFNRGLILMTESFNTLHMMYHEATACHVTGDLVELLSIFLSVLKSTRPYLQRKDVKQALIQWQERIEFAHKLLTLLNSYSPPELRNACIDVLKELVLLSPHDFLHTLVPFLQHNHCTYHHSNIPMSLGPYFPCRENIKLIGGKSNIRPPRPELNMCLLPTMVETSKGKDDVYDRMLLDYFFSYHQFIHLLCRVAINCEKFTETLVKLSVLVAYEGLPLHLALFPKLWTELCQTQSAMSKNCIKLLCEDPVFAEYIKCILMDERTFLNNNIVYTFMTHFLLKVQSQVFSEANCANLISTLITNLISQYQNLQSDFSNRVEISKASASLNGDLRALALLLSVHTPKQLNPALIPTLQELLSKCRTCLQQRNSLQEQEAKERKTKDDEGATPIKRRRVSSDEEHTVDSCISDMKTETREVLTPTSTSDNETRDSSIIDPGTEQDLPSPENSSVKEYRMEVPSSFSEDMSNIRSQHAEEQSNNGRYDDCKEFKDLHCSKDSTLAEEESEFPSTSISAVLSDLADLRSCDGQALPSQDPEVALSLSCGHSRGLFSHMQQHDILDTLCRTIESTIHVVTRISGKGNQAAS

O=C(CCl)N(Cc1ccsc1)C1CC1
inactive: USP34 -0.211 | USP36 0.266 | USP38 0.00214 | USP39 -0.0741 | USP4 -0.116
